According to PMC12136788:
Over roughly 5,800 sequences, “enrichment r” has its median near 0.54; the highest 2% begin near 16. The list comes from a sample in which the highest values are over-represented; it also holds similar and randomly drawn sequences.

B1: chr11:46542767:46542868:-|CDS|ENSG00000110497|msi1|total|mutant (ssRNA)
RNA: GGGAGUUCUACAGUCCGACGAUCAACACGCUCCGCAACCUCAGUCUGGGUCCUACCCGCCGCUCUUUGGGAGGGCCUCUGUCCCGCCACCCUUCCCGGUAUCACCGAGAAACCGCUCCUGGGUUGACAGGAUCUGAGUGGACCCAACAGAGGAUUGAGCAUCA
B2: chrX:21994482:21994713:+|3pUTR|ENSG00000102172|msi1|total|mutant (ssRNA)
RNA: GGGAGUUCUACAGUCCGACGAUCCAGCUGAAGGAUGGUCCGACAGCACAGCGAAGACUGCUAAAUGCACUGACCCCCCCCAUCCGAAUGUGAUUUUUGUUCCUUUUUAUUUCUCUGUGGGCUUUUGUUUUUGUUUUUGUUUUGCAACAGAGGAUUGAGCAUCA
B3: chr19:41261474:41261596:+|3pUTR|ENSG00000167601|msi1|total|mutant (ssRNA)
RNA: GGGAGUUCUACAGUCCGACGAUCUCUAAAGGUCCACAGGUCCCGACUAUCCGGUGCAAUUUCAAGGUUCUAACCCUAUACUGCCGUAUUCUUUGGGGUGCCCCUCUCCUUCUCCGCUAUCAUUGCUUCCUCCUCCCCAACUGUCAACAGAGGAUUGAGCAUCA
B4: ENSG00000198589:be:win_4151|CDS|ENSG00000198589|bound_else_gene|NA|bound_elsewhere_windowed (ssRNA)
RNA: GGGAGUUCUACAGUCCGACGAUCCGGCUACACAUGAACUGGAAAAUAUUGAACCUACUCAAGGCCUUUCAAUAGAAGCCUCUGUGACAUUUUUGCAGAGGCUAAUUAGCCUUGUGGAUGUGCUUAUAUUUGCAAGUUCUCUUGCAACAGAGGAUUGAGCAUCA
B5: ENSG00000198589:be:win_9651|3pUTR|ENSG00000198589|bound_else_gene|NA|bound_elsewhere_windowed (ssRNA)
RNA: GGGAGUUCUACAGUCCGACGAUCCUUCAAGUGGUCCCUCUUUUUUUCCUACACACUCAGCUCUUCUCUAAAAGCAAGGAUUUGGAAUGAACAAUUCAGUUUGACAGAAAAAGCUGAAUAAAAUGGCAUCUGUAAUUGAAUUGUCAACAGAGGAUUGAGCAUCA
B6: chr13:20822168:20822271:-|CDS|ENSG00000132953|unk|total|mutant (ssRNA)
RNA: GGGAGUUCUACAGUCCGACGAUCUCGAAAAAUCAGAGAAGAUUCAGAUAUGGCACAAGAUUCUCUGCAGUGCCUUGCCCAGUCCGCUUCUCUUCAUGGACCCAUCUUCCCAGAUGAAGGAUCACAAGUUGAUUAUCCCGCACACAACAGAGGAUUGAGCAUCA

Target: MSI1 full-length (mouse, UniProt Q61474 1-362)
Sequence (Q61474 whole entry): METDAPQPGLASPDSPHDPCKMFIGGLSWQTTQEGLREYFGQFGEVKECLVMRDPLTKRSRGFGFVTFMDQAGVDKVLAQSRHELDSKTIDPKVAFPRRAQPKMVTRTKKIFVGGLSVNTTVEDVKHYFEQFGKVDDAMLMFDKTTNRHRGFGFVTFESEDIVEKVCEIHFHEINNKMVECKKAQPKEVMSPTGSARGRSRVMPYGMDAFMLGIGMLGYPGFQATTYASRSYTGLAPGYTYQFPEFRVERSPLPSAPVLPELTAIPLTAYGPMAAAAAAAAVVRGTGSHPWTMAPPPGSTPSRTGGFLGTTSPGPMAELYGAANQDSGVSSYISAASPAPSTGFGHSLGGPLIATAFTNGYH
Experiment: nsRBNS (natural sequence RNA bind-n-seq); RBNS binding buffer (assumed for nsRBNS): 25 mM Tris pH 7.5, 150 mM KCl, 3 mM MgCl2, 0.01% Triton X-100, 500 ug/ml BSA, 20 U/ml SUPERase-In, 4 C; UNK is unkempt and MSI1 is Musashi-1; names of the RNAs are library labels; protein concentration not given here; high values mean tight binding

Binder | binding signal [enrichment R]
B1 | 0.529
B2 | 0.697
B3 | 0.848
B4 | 0.181
B5 | 0.318
B6 | 0.303
